From PubChem BioAssay AID1159580 (chemical genetic matrix, 2015)
Hit rate of the full screen: of about 5,500 compounds, about 2,000 (36%) were called active. Not shown: some 18% with an inconclusive outcome. This is one part of the list. Unmarked numbers belong to inactive results. No stated cut-off is given here; in the data, active means normalized growth mostly below about 0.91 (no sharp cut-off); inconclusive means no clear call, values can overlap the other calls; inactive means mostly above about 0.92.

Test: chemical genetic growth profiling, strain panel (AID 1159580);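 further: tested at 20 µM; growth read once vehicle control cultures reached saturation at 30 °C; 1 = growth at the plate median or of vehicle wells; lower values mean less growth of the strain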
Details: S. cerevisiae deletion strains, growth OD
[1] = locus YAL021C, strain ccr4, active compounds read low
[2] = locus YAL026C, strain drs2, active compounds read low
[3] = locus YAL030W, strain snc1, active compounds read low
[4] = locus YBL061C, strain skt5, active compounds read low
[5] = locus YBR009C, strain hhf1, active compounds read low
[6] = locus YBR023C, strain chs3, active compounds read low
[7] = locus YBR171W, strain sec66, active compounds read low
[8] = locus YBR231C, strain swc5, active compounds read low
[9] = locus YBR279W, strain paf1, active compounds read low
[10] = locus YCL011C, strain gbp2, active compounds read low
[11] = locus YCL016C, strain dcc1, active compounds read low
[12] = locus YCL061C, strain MRC1, active compounds read low
[13] = locus YCL069W, strain vba3, active compounds read low
[14] = locus YCR088W, strain abp1, active compounds read low
[15] = locus YDL005C, strain med2, active compounds read low
[16] = locus YDL040C, strain nat1, active compounds read low
[17] = locus YDR001C, strain nth1, active compounds read low
[18] = locus YDR069C, strain doa4, active compounds read low
[19] = locus YDR137W, strain rgp1, active compounds read low
[20] = locus YDR159W, strain sac3, active compounds read low
[21] = locus YDR297W, strain sur2, active compounds read low
[22] = locus YDR334W, strain swr1, active compounds read low
[23] = locus YDR335W, strain msn5, active compounds read low
[24] = locus YDR392W, strain spt3, active compounds read low
[25] = locus YEL003W, strain gim4, active compounds read low
[26] = locus YEL037C, strain rad23, active compounds read low
[27] = locus YEL061C, strain CIN8 (second series), active compounds read low
[28] = locus YER015W, strain faa2, active compounds read low
[29] = locus YER016W, strain bim1, active compounds read low
[30] = locus YER111C, strain swi4, active compounds read low
[31] = locus YER155C, strain BEM2 (second series), active compounds read low
[32] = locus YFR010W, strain ubp6, active compounds read low
[33] = locus YGL167C, strain pmr1, active compounds read low
[34] = locus YGL173C, strain kem1, active compounds read low
[35] = locus YGL227W, strain vid30, active compounds read low
[36] = locus YGL240W, strain doc1, active compounds read low
[37] = locus YGL253W, strain hxk2, active compounds read low
[38] = locus YHR013C, strain ard1, active compounds read low
[39] = locus YHR027C, strain rpn1, active compounds read low
[40] = locus YHR142W, strain chs7, active compounds read low
[41] = locus YJL092W, strain hpr5, active compounds read low
[42] = locus YJL095W, strain BCK1 (second series), active compounds read low
[43] = locus YJL115W, strain asf1, active compounds read low
[44] = locus YJL129C, strain trk1, active compounds read low
[45] = locus YJL154C, strain vps35, active compounds read low
[46] = locus YJL164C, strain tpk1, active compounds read low
[47] = locus YJL166W, strain qcr8, active compounds read low
[48] = locus YJL187C, strain SWE1, active compounds read low
[49] = locus YKL160W, strain elf1, active compounds read low
[50] = locus YKR026C, strain gcn3, active compounds read low
[51] = locus YKR091W, strain srl3, active compounds read low
[52] = locus YLL001W, strain dnm1, active compounds read low
[53] = locus YLL026W, active compounds read low
[54] = locus YLL041C, strain sdh2, active compounds read low
[55] = locus YLR027C, strain aat2, active compounds read low
[56] = locus YLR221C, strain rsa3, active compounds read low
[57] = locus YLR258W, strain gsy2, active compounds read low
[58] = locus YLR262C, strain YPT6 (second series), active compounds read low
[59] = locus YLR320W, strain mms22, active compounds read low
[60] = locus YLR342W, strain FKS1, active compounds read low
[61] = locus YLR357W, strain rsc2, active compounds read low
[62] = locus YLR370C, strain arc18, active compounds read low
[63] = locus YLR384C, strain iki3, active compounds read low
[64] = locus YML120C, strain ndi1, active compounds read low
[65] = locus YMR058W, strain fet3, active compounds read low
[66] = locus YMR125W, strain sto1, active compounds read low
[67] = locus YMR129W, active compounds read low
[68] = locus YMR205C, strain PFK2, active compounds read low
[69] = locus YMR231W, strain pep5, active compounds read low
[70] = locus YNL071W, strain lat1, active compounds read low
[71] = locus YNL209W, strain ssb2, active compounds read low
[72] = locus YNL248C, strain rpa49, active compounds read low
[73] = locus YNL322C, strain KRE1 (second series), active compounds read low
[74] = locus YNR049C, strain mso1, active compounds read low
[75] = locus YOR001W, strain rrp6, active compounds read low
[76] = locus YOR070C, strain gyp1, active compounds read low
[77] = locus YOR080W, strain dia2, active compounds read low
[78] = locus YOR083W, strain WHI5, active compounds read low
[79] = locus YOR106W, strain vam3, active compounds read low
[80] = locus YOR265W, strain rbl2, active compounds read low
[81] = locus YOR270C, strain vph1, active compounds read low
[82] = locus YOR290C, strain snf2, active compounds read low
[83] = locus YPL051W, strain arl3, active compounds read low
[84] = locus YPL078C, strain atp4, active compounds read low
[85] = locus YPL106C, strain sse1, active compounds read low
[86] = locus YPL240C, strain hsp82, active compounds read low

Structure (SMILES): COc1ccc(C=CC(=O)c2ccc(O)cc2O)cc1OC
- normalized growth [1]: 0.908
- normalized growth [2]: 0.876 (active)
- normalized growth [3]: 0.964
- normalized growth [4]: 0.811 (active)
- normalized growth [5]: 0.867 (active)
- normalized growth [6]: 0.797 (active)
- normalized growth [7]: 0.965
- normalized growth [8]: 0.86 (active)
- normalized growth [9]: 0.879 (active)
- normalized growth [10]: 0.934
- normalized growth [11]: 0.936
- normalized growth [12]: 0.976
- normalized growth [13]: 0.975
- normalized growth [14]: 0.982
- normalized growth [15]: 0.983
- normalized growth [16]: 0.984
- normalized growth [17]: 0.971
- normalized growth [18]: 0.953
- normalized growth [19]: 0.59 (active)
- normalized growth [20]: 0.893
- normalized growth (locus YDR195W, strain ref2): 1.16 [resistant] (active)
- normalized growth [21]: 0.968
- normalized growth [22]: 0.974
- normalized growth [23]: 0.973
- normalized growth [24]: 0.361 (active)
- normalized growth [25]: 0.936
- normalized growth [26]: 0.983
- normalized growth [27]: 0.977
- normalized growth [28]: 0.965
- normalized growth [29]: 0.979
- normalized growth [30]: 0.994
- normalized growth [31]: 0.696 (active)
- normalized growth [32]: 0.96
- normalized growth [33]: 0.961
- normalized growth [34]: 0.972
- normalized growth [35]: 0.987
- normalized growth [36]: 0.893
- normalized growth [37]: 0.862 (active)
- normalized growth [38]: 0.842 (active)
- normalized growth [39]: 0.982
- normalized growth [40]: 0.645 (active)
- normalized growth [41]: 0.972
- normalized growth [42]: 0.863 (active)
- normalized growth [43]: 0.989
- normalized growth [44]: 0.818 (active)
- normalized growth [45]: 0.998
- normalized growth [46]: 0.859 (active)
- normalized growth [47]: 0.83 (active)
- normalized growth [48]: 0.929
- normalized growth [49]: 0.83 (active)
- normalized growth [50]: 0.976
- normalized growth [51]: 0.989
- normalized growth [52]: 0.935
- normalized growth [53]: 0.914 (active)
- normalized growth [54]: 0.978
- normalized growth [55]: 0.886 (active)
- normalized growth [56]: 0.855 (active)
- normalized growth [57]: 0.914 (active)
- normalized growth [58]: 0.65 (active)
- normalized growth [59]: 0.732 (active)
- normalized growth [60]: 0.96
- normalized growth [61]: 0.992
- normalized growth [62]: 0.929
- normalized growth [63]: 0.995
- normalized growth [64]: 0.833 (active)
- normalized growth [65]: 0.908
- normalized growth [66]: 0.933
- normalized growth [67]: 0.98
- normalized growth [68]: 0.759 (active)
- normalized growth [69]: 0.996
- normalized growth [70]: 0.666 (active)
- normalized growth [71]: 0.958
- normalized growth [72]: 0.935
- normalized growth [73]: 0.996
- normalized growth [74]: 0.974
- normalized growth [75]: 0.87 (active)
- normalized growth [76]: 0.883 (active)
- normalized growth [77]: 0.991
- normalized growth [78]: 0.835 (active)
- normalized growth [79]: 0.814 (active)
- normalized growth [80]: 0.969
- normalized growth [81]: 0.653 (active)
- normalized growth [82]: 0.767 (active)
- normalized growth [83]: 0.768 (active)
- normalized growth [84]: 0.828 (active)
- normalized growth [85]: 0.881
- normalized growth [86]: 0.973

Structure (SMILES): COc1ccc(/C=C/C(=O)c2ccc(O)cc2O)cc1
- normalized growth [1]: 0.643 (active)
- normalized growth [2]: 0.39 (active)
- normalized growth [3]: 0.477 (active)
- normalized growth [4]: 0.371 (active)
- normalized growth [5]: 0.329 (active)
- normalized growth [6]: 0.296 (active)
- normalized growth [7]: 0.736 (active)
- normalized growth [8]: 0.35 (active)
- normalized growth [9]: 0.486 (active)
- normalized growth [10]: 0.414 (active)
- normalized growth [11]: 0.398 (active)
- normalized growth [12]: 0.494 (active)
- normalized growth [13]: 0.436 (active)
- normalized growth [14]: 0.637 (active)
- normalized growth [15]: 0.412 (active)
- normalized growth [16]: 0.68 (active)
- normalized growth [17]: 0.546 (active)
- normalized growth [18]: 0.815 (active)
- normalized growth [19]: 0.218 (active)
- normalized growth [20]: 0.355 (active)
- normalized growth (locus YDR195W, strain ref2): 0.69 (active)
- normalized growth [21]: 0.643 (active)
- normalized growth [22]: 0.383 (active)
- normalized growth [23]: 0.477 (active)
- normalized growth [24]: 0.107 (active)
- normalized growth [25]: 0.333 (active)
- normalized growth [26]: 0.678 (active)
- normalized growth [27]: 0.222 (active)
- normalized growth [28]: 0.496 (active)
- normalized growth [29]: 0.488 (active)
- normalized growth [30]: 0.193 (active)
- normalized growth [31]: 0.125 (active)
- normalized growth [32]: 0.661 (active)
- normalized growth [33]: 0.782 (active)
- normalized growth [34]: 0.326 (active)
- normalized growth [35]: 0.246 (active)
- normalized growth [36]: 0.349 (active)
- normalized growth [37]: 0.23 (active)
- normalized growth [38]: 0.352 (active)
- normalized growth [39]: 0.59 (active)
- normalized growth (locus YHR030C, strain SLT2, active compounds read low): 0.458 (active)
- normalized growth (locus YHR079C, strain IRE1, active compounds read low): 0.48 (active)
- normalized growth [40]: 0.175 (active)
- normalized growth [41]: 0.523 (active)
- normalized growth [42]: 0.187 (active)
- normalized growth (locus YJL095W, strain BCK1, active compounds read low): 0.423 (active)
- normalized growth [43]: 0.56 (active)
- normalized growth [44]: 0.386 (active)
- normalized growth [45]: 0.697 (active)
- normalized growth [46]: 0.324 (active)
- normalized growth [47]: 0.266 (active)
- normalized growth [48]: 0.492 (active)
- normalized growth (locus YJR066W, strain TOR1, active compounds read low): 0.439 (active)
- normalized growth [49]: 0.299 (active)
- normalized growth [50]: 0.784 (active)
- normalized growth [51]: 0.699 (active)
- normalized growth [52]: 0.528 (active)
- normalized growth [53]: 0.267 (active)
- normalized growth [54]: 0.615 (active)
- normalized growth [55]: 0.369 (active)
- normalized growth (locus YLR113W, strain HOG1, active compounds read low): 0.361 (active)
- normalized growth [56]: 0.28 (active)
- normalized growth [57]: 0.476 (active)
- normalized growth [58]: 0.221 (active)
- normalized growth [59]: 0.14 (active)
- normalized growth [60]: 0.313 (active)
- normalized growth [61]: 0.633 (active)
- normalized growth [62]: 0.619 (active)
- normalized growth [63]: 0.671 (active)
- normalized growth [64]: 0.336 (active)
- normalized growth [65]: 0.34 (active)
- normalized growth [66]: 0.205 (active)
- normalized growth [67]: 0.707 (active)
- normalized growth [68]: 0.26 (active)
- normalized growth [69]: 0.462 (active)
- normalized growth [70]: 0.0785 (active)
- normalized growth (locus YNL183C, strain NPR1, active compounds read low): 0.516 (active)
- normalized growth [71]: 0.661 (active)
- normalized growth [72]: 0.402 (active)
- normalized growth [73]: 0.618 (active)
- normalized growth [74]: 0.631 (active)
- normalized growth [75]: 0.444 (active)
- normalized growth [76]: 0.336 (active)
- normalized growth [77]: 0.631 (active)
- normalized growth [78]: 0.479 (active)
- normalized growth [79]: 0.38 (active)
- normalized growth (locus YOR231W, strain MKK1, active compounds read low): 0.495 (active)
- normalized growth [80]: 0.535 (active)
- normalized growth [81]: 0.161 (active)
- normalized growth [82]: 0.28 (active)
- normalized growth [83]: 0.273 (active)
- normalized growth [84]: 0.32 (active)
- normalized growth [85]: 0.458 (active)
- normalized growth [86]: 0.44 (active)
- normalized growth (locus YPL256C, strain CLN2, active compounds read low): 0.5 (active)
